Results taken from the supplement of paper PMC10338343.
± gives the standard deviation.

system: MILI (PIWIL2) piRISC loaded with L1MC piRNA (26 nt); assay: pre-steady-state target cleavage rate (min^-1); guide: L1MC piRNA 5'p-UAACUAAAUACUAUGCAAGCUGUAGG; MIWI and MILI are mouse PIWI proteins and EfPiwi is from a freshwater sponge; tags in brackets are library labels; higher = faster piRNA-guided slicing of the target; conditions: auxiliary factor: 500 nM mouse GTSF1
Summary of the method: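 A burst-and-steady-state fit was used to obtain the pre-steady-state cleavage rate. The input data were sequencing reads of uncleaved targets, normalised to depth and to weakly complementary targets, from a […] transcribed, DNA-blocked target RNA library mixed with 1 nM active affinity-purified piRISC holding one synthetic guide, with or without 500 nM GTSF1 partner protein, in HEPES–potassium acetate buffer at 33 °C for 0–8 or 0–960 min. Three trials were pooled and k3 was capped at 0.0001 min^-1.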
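Note: 1 nM active piRISC with 0.1 nM target library at 33 °C single turnover.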

Which “pre-steady-state target cleavage rate” value does the source give for UCCUGGAUCAGGUUGCAUAGUUUUUAGUUA here?
The value was 0.023 ± 0.0088.

How did the “pre-steady-state target cleavage rate” value turn out when UCCUGGAACAGCUAGCAUAGUAAUUAGUUA was run?
Its value is 0.155 ± 0.018.

Which “pre-steady-state target cleavage rate” value does the source give for UCCUCCAACAGCUUGCAUAGUAUAUAGUUA here?
Its value is 0.234 ± 0.027.

How did the “pre-steady-state target cleavage rate” value turn out when UCCUGGUAGUCCUUGCAUAGUAUUUAGUUA was run?
Its value is 0.126 ± 0.018.

How did the “pre-steady-state target cleavage rate” value turn out when UCCUGGAUCAGCUUGGAUAGUAUUUAGUAA was run?
Its value is 0.166 ± 0.019.

For UCCUGGAUGAGCUUGCAUAGUAUGUUAGUUA, which “pre-steady-state target cleavage rate” value is on record?
The value was 0.157 ± 0.021.

UCCUGGAUCACCUUGCAUACUAUUUAGUUA was tested. Which “pre-steady-state target cleavage rate” value did it give?
Its value is 0.0453 ± 0.011.

UCCUCCUACAGCUUGCAUGGUAUUUAGUUA was tested. Which “pre-steady-state target cleavage rate” value did it give?
The value was 0.413 ± 0.019.

UCCUCCUACAGCUUGCAUAGUAUUUAGUCA was tested. Which “pre-steady-state target cleavage rate” value did it give?
The value was 0.303 ± 0.025.

UCCUGGAACAGCUUGCAUAGUAUUUAGUGUA was tested. Which “pre-steady-state target cleavage rate” value did it give?
The value was 0.231 ± 0.018.

How did the “pre-steady-state target cleavage rate” value turn out when UCCUCCUACAGCAUGCAUAGUAUUUAGUUA was run?
The value was 0.316 ± 0.021.

How did the “pre-steady-state target cleavage rate” value turn out when UCCUGCUACCAGCUUGCAUAGUAUUUAGUUA was run?
The value was 0.24 ± 0.019.

With UCCUCCUACAGCUUGCAAAGUAUUUAGUUA as the sequence, how does the “pre-steady-state target cleavage rate” value read?
Its value is 0.167 ± 0.014.

Which “pre-steady-state target cleavage rate” value does the source give for UCCUCCUACAGCUUGGAUAGUAUAUAGUUA here?
Its value is 0.195 ± 0.022.

How did the “pre-steady-state target cleavage rate” value turn out when UCCUGCUACAGCAUGCAUAGUAUAUAGUUA was run?
Its value is 0.284 ± 0.03.

How did the “pre-steady-state target cleavage rate” value turn out when UCCUGCUACACGAUGCAUAGUAUUUAGUAA was run?
The value was 0.257 ± 0.032.

UCCUGGAUGUCCCUGCAUAGUAUUUAGUUA was tested. Which “pre-steady-state target cleavage rate” value did it give?
The value was 0.085 ± 0.014.

How did the “pre-steady-state target cleavage rate” value turn out when UCCUGGUACAGCUUGCAUAAUAUUUAGUUA was run?
Its value is 0.338 ± 0.068.

Which “pre-steady-state target cleavage rate” value does the source give for UCCUGCUACAGGUAGCAUAGUAUUUAGUUA here?
Its value is 0.367 ± 0.031.

For UCCUGGUACAGCUUGCAUAGUAUUUAGUGUA, which “pre-steady-state target cleavage rate” value is on record?
The value was 0.143 ± 0.021.

With UCCUGGUACAGCAUGCAUACUAUUUAGUUA as the sequence, how does the “pre-steady-state target cleavage rate” value read?
Its value is 0.139 ± 0.031.

How did the “pre-steady-state target cleavage rate” value turn out when UCCUGGUACGAGCUUGCAUAGUAUUUAGUUA was run?
The value was 0.247 ± 0.045.

UCCUGGAUGUCCGUUGCAUAGUAUUUAGUUA was tested. Which “pre-steady-state target cleavage rate” value did it give?
Its value is 0.0604 ± 0.018.

With UCCUCCUACAGAUUGCAUAGUAUUUAGUUA as the sequence, how does the “pre-steady-state target cleavage rate” value read?
The value was 0.236 ± 0.014.

UCCUGCUACAGCUUGCAUAGGUAUUUAGUUA was tested. Which “pre-steady-state target cleavage rate” value did it give?
Its value is 0.00815 ± 0.0047.

For UCCUGGAUCUGCUUGCAUUGUAUUUAGUUA, which “pre-steady-state target cleavage rate” value is on record?
Its value is 0.159 ± 0.015.

For UCCUGCUACUGCUUGGAUAGUAUUUAGUUA, which “pre-steady-state target cleavage rate” value is on record?
The value was 0.221 ± 0.016.

With UCCUGGAAUAGCUUGCAUAGUAUUUAGUUA as the sequence, how does the “pre-steady-state target cleavage rate” value read?
Its value is 0.221 ± 0.015.

With UCCUGCUUCAGCUUGCAUAGUAUUUAGUUA as the sequence, how does the “pre-steady-state target cleavage rate” value read?
The value was 0.312 ± 0.019.

For UCCUGGAUCAGCUUCGAUAGUAUUUAGUUA, which “pre-steady-state target cleavage rate” value is on record?
Its value is 0.233 ± 0.018.

For UCCUGGUAGAGCUUGCAUAGUAUUUAGUUA, which “pre-steady-state target cleavage rate” value is on record?
Its value is 0.245 ± 0.015.

Which “pre-steady-state target cleavage rate” value does the source give for UCCUGCUACAGGUUGGAUAGUAUUUAGUUA here?
The value was 0.204 ± 0.018.

How did the “pre-steady-state target cleavage rate” value turn out when UCCUGCUACAGCUUGCAAUGUAUUUAGUUA was run?
Its value is 0.0986 ± 0.014.

For UCCUGGAUGUCCUUCGCAUAGUAUUUAGUUA, which “pre-steady-state target cleavage rate” value is on record?
The value was 0.0676 ± 0.015.

For UCCUGGAACAGCUUGCAUAGUAUCUUAGUUA, which “pre-steady-state target cleavage rate” value is on record?
Its value is 0.267 ± 0.022.

With UCCUGCUACAGCUUGCAUUGUAUUUUGUUA as the sequence, how does the “pre-steady-state target cleavage rate” value read?
Its value is 0.159 ± 0.024.

UCCUGGAUGAGCUUGCAUAGUAUUUAGUAA was tested. Which “pre-steady-state target cleavage rate” value did it give?
Its value is 0.218 ± 0.019.

With UCCUGGAAGAGCUUGCAUUGUAUUUAGUUA as the sequence, how does the “pre-steady-state target cleavage rate” value read?
Its value is 0.208 ± 0.011.

With UCCUGCUACAGAUUGCAUAGUAUUUAGUUA as the sequence, how does the “pre-steady-state target cleavage rate” value read?
The value was 0.299 ± 0.015.

Which “pre-steady-state target cleavage rate” value does the source give for UCCUGGAACAGCCUGCAUAGUAUUUAGUUA here?
The value was 0.247 ± 0.012.
